From PubChem BioAssay AID504332 (National Center for Advancing Translational Sciences (NCATS), 2011)
Several values for one entry are separate records, joined by “and”; a condition that tells them apart may be missing. Equal entries are not always repeated. Hit rate of the full screen: of about 350,000 compounds, about 31,000 (8.9%) were called active. Roughly 15% stayed inconclusive and do not appear here. Calls follow the shape of the dose curve; as a rule, active = well fitted inhibition curve with a large enough effect; inconclusive = small, poorly fitted or top-dose-only effect; inactive = no such curve, though single readings can be large or run the other way. Only a selection was taken, and actives are over-represented in it overall. Some structures have more than one record in an assay (separate samples or runs), and their calls can disagree.

target: Histone-lysine N-methyltransferase EHMT2 (Homo sapiens) (UniProt Q96KQ7); experiment: qHTS Assay for Inhibitors of Histone Lysine Methyltransferase G9a; conditions: G9a H3K9 monomethylation, AlphaScreen, 2 h; series mostly up to 102 µM; activity, negative = inhibition: at the top concentration; also: nearly all actives have a fitted effect of over 75% in size
Description: Methylated lysines, on the N-terminal tails of histone proteins serve as epigenetic markers to recruit factors that can then modify local chromatin structure to lead to functional consequences. G9a and other members of the SUV39 family of the SET domain-containing superfamily of histone lysine methyltransferases (HMT) have been identified to specifically methylate Lys9 of histone H3 (H3K9). G9a catalyzes the mono- and di-methylation of H3K9 in mammalian euchromatic regions, where the resulting H3K9me2 is indicative of transcriptional repression. […] The inhibition of G9a will result in transcriptional activation and work synergistically with DNA methyltransferase and histone deacetylase inhibitors, to kill cancer cells. This qHTS assay for identification of G9a inhibitors is a chemiluminescence based AlphaScreen (PerkinElmer). Methylation of biotinylated-histone peptide is measured through specific antibody-based detection, in conjunction with streptavidin-coated donor and anti-IgG antibody-coated acceptor beads. The method is particularly well suited for detection of inhibitors acting by the desired histone peptide competitive mechanism and is applicable to testing other HMTs. Although AlphaScreen has significant advantages with its utility in a variety of epigenetic target assays, the primary screening data provided in this deposition should be used with caution due to the prevalence of screening artifacts. An AlphaScreen counterscreen is highly recommended to be run against any putative actives to eliminate non specific artifacts. Alternatively, one can use other AlphaScreen assays in PubChem to filter out promiscuous hits. Quinn et al. A chemiluminescence-based method for identification of histone lysine methyltransferase inhibitors. Mol Biosyst 6(5): 782-8. 2010. PMID: 20567762 [2] Baell,Holloway. New substructure filters for removal of pan assay interference compounds (PAINS) from screening libraries and for their exclusion in bioassays. J Med Chem. 53(7):2719-40. 2010. PMID: 20131845 NIH Molecular Libraries Probe Production Network [MLPCN] NIH Chemical Genomics Center [NCGC] Structural Genomics Consortium (SGC) NIH Grant: 5U54 MH084681-02
To each well of a 1,536w plate, 2ul of HMT enzyme (final 20nM) were added, using a nanoliter dispenser. The G9a- and GLP-inhibitor BIX-01294 (CID: 25150857) are used as an intraplate control, with a 16-point titration in duplicate. A Kalypsys pin-tool transferred 23nl of library compound solution in DMSO to each well. Following a 15 min incubation of enzyme with compounds at room temperature, 1ul mixture of b-H3K9 peptide substrate (final 500nM) and SAM cofactor (final 20uM) were added. Reactions were allowed to proceed at room temperature for 2 hours. Methylated b-H3K9 peptide product was detected with 0.5 ug/mL rabbit polyclonal anti-monomethyl histone H3K9 antibody (Abcam Inc., Cambridge, MA) and 20 ug/mL each streptavidin-coated donor and anti-rabbit IgG acceptor AlphaScreen beads. Antibody and beads were added in a 1ul dispense, for a final volume of 4ul, and plates were incubated, protected from the light, for 10 min at room temperature. Microplates were then read on an EnVision multilabel plate reader using the 1,536 plate HTS AlphaScreen aperture (excitation time 80 ms, measurement time 240 ms).
% is scaled to controls: 0 for no effect and ±100 for the full control effect; potency is read from the fitted curve at half-maximal effect.

Chain of Histone-lysine N-methyltransferase EHMT2 (Homo sapiens) (Q96KQ7 913-1193 limits assumed): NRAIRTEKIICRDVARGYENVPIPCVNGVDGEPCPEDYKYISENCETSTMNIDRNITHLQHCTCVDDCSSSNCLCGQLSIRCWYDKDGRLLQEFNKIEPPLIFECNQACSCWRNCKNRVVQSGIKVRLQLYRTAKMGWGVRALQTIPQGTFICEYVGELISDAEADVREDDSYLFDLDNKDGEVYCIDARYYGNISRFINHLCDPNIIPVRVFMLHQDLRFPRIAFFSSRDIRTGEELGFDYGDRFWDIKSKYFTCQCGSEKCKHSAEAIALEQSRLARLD

Compound | activity, negative = inhibition | Potency
CC(=O)OC1C2CCC3C1(CC(O)[C@@]1(O)[C@@H](CC(O)C1(C)C)[C@]3(C)O)C[C@@]2(C)O (some centres undefined) | -31.5% [at 2.33 µM] (inactive) | 
C[C@]12CC[C@H](O)C[C@H]1CC[C@@H]1C2CC[C@]2(C)[C@@H](C3=CC(=O)OC3)[C@@H](O)C[C@]12O (some centres undefined) | -8.99% [at 2.33 µM] (inactive) | 
CSC1=NP(=S)(SC)N(C)c2nc3n(c21)CCC3 (centres undefined) | -0.587% (inactive) | 
O=c1[nH]c(=O)n(CCc2ccc(F)cc2)c(O)c1/C=N/N1CCCCC1 | -26.9% (inactive) | 
CNP1(NC)=Nc2nn(-c3ccccc3)c(N)c2C(c2ccccc2)=N1 | 1.22% [at 59 µM] (inactive) | 
CCOC(=O)C(O)(c1ccc(N)c(OC)c1)C(F)(F)F (centres undefined) | -7.69% [at 2.33 µM] (inactive) | 
O=C(COc1ccc2ccccc2c1)N1CCN(Cc2ccncc2)CC1 |  | 6.31 µM (active)
Cc1noc(C)c1CSc1nc2cc(S(=O)(=O)N3CCOCC3)ccc2o1 |  | 3.16 µM (active)
COc1ccccc1N=Nc1c(O)[nH]c(=S)[nH]c1=O |  | 39.8 µM (active)
CCC1(C)CC(=O)NC1=O (centres undefined) | 28.2% [at 12.7 µM] (inactive) | 
O=C1NC(=O)C(C/C=C/c2ccccc2)C(=O)N1 |  | 25.1 µM (active)
CN1CCCC(=C(c2cccs2)c2cccs2)C1 | -17.6% [at 12.7 µM] (inactive) | 
CCN1C[C@]2(COC)C(O)C[C@H](OC)[C@@]34C5C[C@]6(O)C(OC)C(O)[C@](OC(C)=O)(C5C6OC(=O)c5ccccc5)C(C(OC)C23)C14 (some centres undefined) | -10.7% [at 2.33 µM] (inactive) | 
CC(C)c1ccc(O)c(CN2CCN(c3ccccc3)CC2)c1 | 1.64% (inactive) | 
CCC(=NCCCO)c1c(O)n(-c2ccc(OC)cc2)c(=O)[nH]c1=O | inactive | 
O=[N+]([O-])c1ccc(C2C3C(c4ccccc4)=NC4(CCCCC4)N32)cc1 (centres undefined) | -20.1% (inactive) | 
CN(C)c1nc(N(C)C)nc(N(C#N)CCCl)n1 |  | 39.8 µM (active)
Cc1ccc(-c2cc(C(=O)N3CCC4(CC3)OCCO4)no2)cc1 | -1.09% (inactive) | 
O=C(N/N=C/c1c(O)n(C2CC2)c(=S)[nH]c1=O)c1ccccc1 | -6.95% (inactive) | 
Cc1ncsc1CCCl |  | inactive and 23.8 µM (active)

Compound | activity, negative = inhibition | Potency
COc1cccc(N2C(=O)NC(=O)/C(=C\c3cn(C)c4ccccc34)C2=O)c1 | -16.1% (inactive) | 
CCN(N=Nc1nonc1OC)c1nonc1OC | 22.1% [at 59 µM] (inactive) | 
CC1CCCCN1Cc1cccnc1 (centres undefined) |  | 6.31 µM (active)
CCC(C)n1c(O)c(/C=N/Nc2nc3c(c(=O)n(C)c(=O)n3C)n2C)c(=O)[nH]c1=S (centres undefined) |  | 25.1 µM (active)
COc1ccc(-n2c(O)c(C(C)=Nc3ccc4c(c3)CCC4)c(=O)[nH]c2=O)cc1 | -22.6% (inactive) | 
Cc1ccc(P(=S)(c2ccc(C)o2)N2CCOCC2)o1 | -35.9% [at 12.7 µM] (inactive) | 
O=C1NC(=O)N(Cc2ccco2)C(=O)/C1=C\c1ccc(-c2ccc(F)cc2)o1 |  | 12.6 µM (active)
CC(C)C(N)C(=O)OCCOCn1cnc2c(=O)[nH]c(N)nc21 (centres undefined) | -19.5% [at 2.33 µM] (inactive) | 
Cc1ccc(C)c(NC2=NCCCS2)c1 | -38.9% (inactive) | 
Cc1ccc(-c2nc3ccccc3c(=O)n2-c2ccc(Br)cn2)cc1 | 8.78% (inactive) | 
COc1ccc(C2NCc3ccc4c(c3-n3cccc32)OCO4)cc1OC (centres undefined) | 0.908% [at 12.7 µM] (inactive) | 
COC(=O)C1=C(c2ccc(Cl)c(C(F)(F)F)c2)C[C@@H]2CC[C@H]1N2C(=O)NC(C)C | 11.8% [at 2.33 µM] (inactive) | 
O=C(O)COc1ccccc1/C=C1\C(=O)NC(=O)N(CCC2=CCCCC2)C1=O |  | 50.1 µM (active)
COP(=O)(NS(=O)(=O)c1ccccc1)OC | inactive | 
CN(C)C(=O)Oc1ccc2c(c1)O/C(=C\c1ccccc1)C2=O | -35.3% (inactive) | 
CCOCCc1c(O)[nH]c(=S)[nH]c1=O | 5.61% (inactive) | 
COc1ccc(-c2nn(CCC#N)cc2C(=O)Nc2ccc(C(C)=O)cc2)cc1 | 38.3% (inactive) | 
COc1cccc(N2C(=O)NC(=O)/C(=C\c3ccc([N+](=O)[O-])s3)C2=O)c1 |  | 7.94 µM (active)
COC(=O)C1=C(c2cccc(OCc3ccccc3)c2)C[C@@H]2CC[C@H]1N2C(=O)NNCc1ccccc1 | 2.91% [at 2.33 µM] (inactive) | 
COc1c(O)ccc2c1-c1c3c(cc4c1C(C2)N(C)CC4)OCO3 (centres undefined) |  | 39.8 µM (active)

Compound | activity, negative = inhibition | Potency
CCOc1ccc(CN(CCCl)CCCl)cc1C(=O)OC | 16.9% [at 0.501 µM] (inactive) | 
CCN1c2nc3c(C)cccn3c(=O)c2CC2(C(=O)N(C)C(=O)N(C)C2=O)C1C (centres undefined) | 7.48% [at 12.7 µM] (inactive) | 
N#CC(C#N)=Cc1cc(O)c(O)c([N+](=O)[O-])c1 |  | 14.1 µM (active) and 15.8 µM (active)
CC(C)(O)c1[se]c2ccccc2c1I | -25.9% (inactive) | 
COc1ccc(C2CC(c3cccs3)=NN2c2nc(C)c(C(C)=O)s2)cc1OC (centres undefined) | 25.5% (inactive) | 
CN1CCN(/N=C/c2c[nH]c3ccccc23)CC1 | -6.44% (inactive) | 
N#Cc1ccc(Cn2cc(C(=O)c3ccco3)c3ccccc32)cc1 | 6.49% [at 59 µM] (inactive) | 
O=C(c1cc(-c2ccncc2)nc2ccccc12)N1CCC2(CC1)OCCO2 | -0.255% [at 59 µM] (inactive) | 
O=C(c1cc2nc(-c3ccccc3)cc(-c3ccccc3)n2n1)N1CCC2(CC1)OCCO2 | 17.4% [at 12.7 µM] (inactive) | 
COc1ccc(CCn2c(O)c(C=NCCCn3ccnc3)c(=O)[nH]c2=O)cc1OC | 21% (inactive) | 
Nc1ccc([N+](=O)[O-])cc1 | 6.3% [at 0.501 µM] (inactive) | 
O=C(O)c1ccccc1NC(=O)C1C2CCC(O2)C1C(=O)O (centres undefined) | -2.22% [at 0.501 µM] (inactive) | 
c1ccc(CN2CC[C@@]3(CCCNC3)C2)cc1 | -24.8% [at 12.7 µM] (inactive) | 
O=C(O)C1C2CCC(O2)C1C(=O)O (centres undefined) | 48.4% [at 12.7 µM] (inactive) | 
Clc1cccc(Cl)c1Cl | 8.54% [at 0.501 µM] (inactive) | 
CC(=O)c1ccc(OC(NC(=O)Cc2ccccc2)C(Cl)(Cl)Cl)cc1 (centres undefined) | -9.58% (inactive) | 
COP(=O)(OC)C(NC(=O)c1ccc(C)cc1)C(Cl)(Cl)Cl (centres undefined) | 5.04% (inactive) | 
CCOC(=O)C(O)(c1ccc(NC(=O)c2ccco2)c(OC)c1)C(F)(F)F (centres undefined) | -45.5% [at 2.33 µM] (inactive) | 
CC[N+]1(CCOC(=O)C(O)(c2ccccc2)c2ccccc2)CCCCC1 | -33.9% [at 12.7 µM] (inactive) | 
